# What was measured:
# Assay in all cases: DAPPL (digital affinity profiling via proximity ligation, sequencing); 10 mM Tris-HCl pH 7.5, 50 mM NaCl, 1 mM DTT, 4% glycerol, room temperature, 30 min; GST-TFs on glutathione beads, 16-mer random dsDNA library, 0.1% formaldehyde crosslink after washing; high values mean tight binding
# Conditions in all cases: protein: recombinant; tags: N-terminal GST; dsDNA, one strand shown
# [1] = target: T1, FLI1 (Homo sapiens, UniProt Q01543 1-452)
# T1 sequence: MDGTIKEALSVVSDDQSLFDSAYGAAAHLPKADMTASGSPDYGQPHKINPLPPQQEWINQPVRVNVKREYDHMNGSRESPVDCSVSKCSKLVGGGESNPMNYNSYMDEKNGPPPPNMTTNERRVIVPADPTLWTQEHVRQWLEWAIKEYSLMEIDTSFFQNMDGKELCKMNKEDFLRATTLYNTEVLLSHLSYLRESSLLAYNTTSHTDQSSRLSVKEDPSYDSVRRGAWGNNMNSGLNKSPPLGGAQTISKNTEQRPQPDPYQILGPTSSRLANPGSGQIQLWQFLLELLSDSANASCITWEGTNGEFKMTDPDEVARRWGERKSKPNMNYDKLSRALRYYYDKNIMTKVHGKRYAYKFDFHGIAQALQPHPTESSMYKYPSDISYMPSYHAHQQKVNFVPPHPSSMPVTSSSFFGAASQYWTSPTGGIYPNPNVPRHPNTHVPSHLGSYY
# Summary of the method: (§1)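 A tag-only sample was pooled with DNA-barcoded human transcription factors that had been expressed in yeast as GST fusions and captured on glutathione beads. The pools were incubated for 30 min at room temperature with 200 nmole of a random double-stranded 16-mer DNA library in Tris/NaCl/DTT/glycerol buffer, then washed, crosslinked with 0.1% formaldehyde, proximity-ligated (BsaI/T4 ligase, 1 h, 37 °C), PCR-amplified and sequenced on an Illumina NextSeq500. Binding signal is each hexamer's read frequency for a factor divided by its frequency for the tag-only sample.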
# [2] = target: T2, ELK1 (Homo sapiens, UniProt P19419 1-428)
# T2 sequence: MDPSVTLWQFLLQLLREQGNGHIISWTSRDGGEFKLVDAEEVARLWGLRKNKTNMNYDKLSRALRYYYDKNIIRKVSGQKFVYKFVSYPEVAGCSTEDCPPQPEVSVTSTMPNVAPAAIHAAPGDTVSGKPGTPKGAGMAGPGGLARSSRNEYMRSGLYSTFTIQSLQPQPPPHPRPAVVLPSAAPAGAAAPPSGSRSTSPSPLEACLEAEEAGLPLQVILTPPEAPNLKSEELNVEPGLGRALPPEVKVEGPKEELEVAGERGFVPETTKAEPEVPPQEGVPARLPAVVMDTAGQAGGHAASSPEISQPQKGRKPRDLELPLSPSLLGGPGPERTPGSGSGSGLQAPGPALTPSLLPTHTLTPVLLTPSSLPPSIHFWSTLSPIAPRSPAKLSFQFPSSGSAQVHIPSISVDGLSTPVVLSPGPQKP
# Summary of the method: as §1
# [3] = target: T3, GABPA (Homo sapiens, UniProt Q06546 1-454)
# T3 sequence: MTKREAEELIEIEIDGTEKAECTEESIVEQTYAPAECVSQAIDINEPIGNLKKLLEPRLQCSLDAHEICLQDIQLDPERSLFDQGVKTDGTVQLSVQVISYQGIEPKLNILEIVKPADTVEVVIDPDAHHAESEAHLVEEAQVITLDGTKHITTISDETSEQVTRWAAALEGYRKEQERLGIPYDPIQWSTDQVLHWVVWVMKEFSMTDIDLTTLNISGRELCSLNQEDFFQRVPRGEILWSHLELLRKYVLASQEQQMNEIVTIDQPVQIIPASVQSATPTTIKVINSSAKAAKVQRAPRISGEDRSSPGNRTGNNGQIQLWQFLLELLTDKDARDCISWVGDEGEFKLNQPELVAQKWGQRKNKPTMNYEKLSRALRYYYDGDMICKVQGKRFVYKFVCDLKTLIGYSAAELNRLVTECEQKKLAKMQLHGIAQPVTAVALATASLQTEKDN
# Summary of the method: as §1
# [4] = target: T4, ERG (Homo sapiens, UniProt P11308 1-479)
# T4 sequence: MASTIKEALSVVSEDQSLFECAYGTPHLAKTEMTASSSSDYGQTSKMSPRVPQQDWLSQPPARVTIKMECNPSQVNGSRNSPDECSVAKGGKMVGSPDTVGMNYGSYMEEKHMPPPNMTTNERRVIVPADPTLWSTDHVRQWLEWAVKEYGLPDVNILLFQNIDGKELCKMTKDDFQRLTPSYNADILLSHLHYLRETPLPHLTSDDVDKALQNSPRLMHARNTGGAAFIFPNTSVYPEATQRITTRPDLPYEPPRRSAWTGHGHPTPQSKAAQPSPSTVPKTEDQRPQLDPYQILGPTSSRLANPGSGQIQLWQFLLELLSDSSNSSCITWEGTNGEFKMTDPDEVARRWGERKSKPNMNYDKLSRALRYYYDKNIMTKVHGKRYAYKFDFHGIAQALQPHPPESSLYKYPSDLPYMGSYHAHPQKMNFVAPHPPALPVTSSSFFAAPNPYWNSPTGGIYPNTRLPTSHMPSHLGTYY
# Summary of the method: as §1
# [5] = target: ELF1 (Homo sapiens, UniProt P32519 1-619)
# ELF1, sequence (P32519 whole entry): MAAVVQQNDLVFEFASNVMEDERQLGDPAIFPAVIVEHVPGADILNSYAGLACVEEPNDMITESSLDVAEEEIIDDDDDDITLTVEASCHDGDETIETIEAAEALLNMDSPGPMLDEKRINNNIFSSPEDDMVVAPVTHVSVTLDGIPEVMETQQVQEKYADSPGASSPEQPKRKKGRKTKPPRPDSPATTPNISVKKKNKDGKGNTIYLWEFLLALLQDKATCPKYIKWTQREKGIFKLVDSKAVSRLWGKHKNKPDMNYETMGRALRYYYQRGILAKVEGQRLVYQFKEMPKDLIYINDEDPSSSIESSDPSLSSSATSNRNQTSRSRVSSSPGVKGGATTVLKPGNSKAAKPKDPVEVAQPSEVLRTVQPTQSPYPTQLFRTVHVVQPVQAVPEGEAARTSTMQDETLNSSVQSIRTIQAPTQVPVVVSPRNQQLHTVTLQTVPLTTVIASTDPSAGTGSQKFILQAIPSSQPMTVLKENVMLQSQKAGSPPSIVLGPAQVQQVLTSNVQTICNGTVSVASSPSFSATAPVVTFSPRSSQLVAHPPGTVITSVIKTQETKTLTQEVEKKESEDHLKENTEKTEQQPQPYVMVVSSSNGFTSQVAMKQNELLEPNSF
# Summary of the method: as §1
# [6] = target: T5, EHF (Homo sapiens, UniProt Q9NZC4 1-300)
# T5 sequence: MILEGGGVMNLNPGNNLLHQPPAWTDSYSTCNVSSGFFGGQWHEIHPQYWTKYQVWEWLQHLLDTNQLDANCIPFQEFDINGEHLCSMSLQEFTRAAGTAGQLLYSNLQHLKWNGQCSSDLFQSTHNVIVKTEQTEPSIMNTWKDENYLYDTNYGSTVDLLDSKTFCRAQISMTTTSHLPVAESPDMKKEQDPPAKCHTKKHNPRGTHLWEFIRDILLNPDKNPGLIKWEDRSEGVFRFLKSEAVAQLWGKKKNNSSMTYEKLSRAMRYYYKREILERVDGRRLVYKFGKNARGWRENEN
# Summary of the method: as §1
# [7] = target: SPI1 (Homo sapiens, UniProt P17947 1-270)
# Summary of the method: as §1
# [8] = target: SPIB (Homo sapiens, UniProt Q01892 1-262)
# SPIB, sequence (Q01892 whole entry): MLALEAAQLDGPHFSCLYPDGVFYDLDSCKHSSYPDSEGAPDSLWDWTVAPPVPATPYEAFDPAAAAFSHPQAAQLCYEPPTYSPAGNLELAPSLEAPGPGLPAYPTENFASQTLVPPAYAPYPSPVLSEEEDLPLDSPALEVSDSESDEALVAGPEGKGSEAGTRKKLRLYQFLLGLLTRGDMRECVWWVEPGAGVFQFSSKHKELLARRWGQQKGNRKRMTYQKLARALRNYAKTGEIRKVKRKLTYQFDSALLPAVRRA
# Summary of the method: as §1
# [9] = target: T6, ELK3 (Homo sapiens, UniProt P41970 1-407)
# T6 sequence: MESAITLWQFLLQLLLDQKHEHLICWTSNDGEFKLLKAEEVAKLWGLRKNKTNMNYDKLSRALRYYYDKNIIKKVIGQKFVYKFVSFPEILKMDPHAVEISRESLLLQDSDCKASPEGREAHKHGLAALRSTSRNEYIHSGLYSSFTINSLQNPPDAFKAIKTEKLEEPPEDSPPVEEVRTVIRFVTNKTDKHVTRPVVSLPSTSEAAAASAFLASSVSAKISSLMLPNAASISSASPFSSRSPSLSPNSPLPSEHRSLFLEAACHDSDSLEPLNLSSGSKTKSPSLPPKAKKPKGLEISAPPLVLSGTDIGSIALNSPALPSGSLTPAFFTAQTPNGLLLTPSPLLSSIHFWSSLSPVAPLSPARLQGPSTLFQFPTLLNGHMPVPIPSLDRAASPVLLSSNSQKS
# Summary of the method: as §1
sequence,measurement,setting,value
GTTCCC,binding signal,[1],"1.36 fold enrichment (6-mer frequency, TF over GST control)"
same,binding signal,[2],"1.27 fold enrichment (6-mer frequency, TF over GST control)"
same,binding signal,[3],"1.33 fold enrichment (6-mer frequency, TF over GST control)"
same,binding signal,[4],"1.25 fold enrichment (6-mer frequency, TF over GST control)"
same,binding signal,[5],"1.28 fold enrichment (6-mer frequency, TF over GST control)"
same,binding signal,[6],"1.28 fold enrichment (6-mer frequency, TF over GST control)"
same,binding signal,[7],"1.71 fold enrichment (6-mer frequency, TF over GST control)"
same,binding signal,[8],"1.37 fold enrichment (6-mer frequency, TF over GST control)"
same,binding signal,[9],"1.23 fold enrichment (6-mer frequency, TF over GST control)"

# — paper PMC7862700, “An all-to-all approach to the identification of sequence-specific readers for epigenetic DNA modifications on cytosine”
